PubChem BioAssay AID488943 (Broad Institute, 2010)
Measured potencies and affinities stand elsewhere. A number with no mark means an inactive call.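 Rule for the calls: active = compounds with a fitted half-maximal inhibitory dose at or below ten times their top tested dose; inconclusive = flat curve at 30 to 70% inhibition, or poor fit; inactive = the rest.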

Assay: fluconazole resistance reversal in C. albicans, dose response, CaCi-2 strain, Alamar Blue, dry powder, set 4 (AID 488943)
Settings: C. albicans CaCi-2 (fluconazole-resistant clinical isolate) + fluconazole, Alamar Blue growth, 48 h; series mostly up to 6 µM; activity change, negative = inhibition: at the top concentration

SMILES	activity change, negative = inhibition
O=C(c1ccc(Cl)cc1)N1CCN(c2cccc(C(F)(F)F)n2)CC1	-5.41%
CC(C)C(=O)N1CCN(c2ccnc3cc(Cl)ccc23)CC1	-14.5%
O=C(c1ccc(Cl)cc1)N1CCN(c2ccncc2)CC1	-18.9%
COCCC(=O)N1CCN(c2ccnc3cc(Cl)ccc23)CC1	-13.7%
O=C(c1ccc(Cl)cc1)N1CCN(c2cc(C(F)(F)F)nc3ccccc23)CC1	10.5%
O=C(c1ccc(Cl)cc1)N1CCN(c2ccnc3ccccc23)CC1	-24.1%
Cc1cccc(N2CCN(C(=O)c3ccc(Cl)cc3)CC2)n1	-9.45%
O=C(c1ccc(Cl)cc1)N1CCNCC1	13.3%
O=C(c1ccc(Cl)cc1)N1CCCN(c2ccnc3cc(Cl)ccc23)CC1	-25.6%
Cc1cc(N2CCN(C(=O)c3ccc(Cl)cc3)CC2)c2ccccc2n1	6.08%
COc1cccc2c(N3CCN(C(=O)c4ccc(Cl)cc4)CC3)cc(C)nc12	10.9%
O=C(C1CC1)N1CCN(c2ccnc3cc(Cl)ccc23)CC1	-28.7%
O=S(=O)(c1ccc(Cl)cc1)N1CCN(c2ccnc3cc(Cl)ccc23)CC1	-10.1%
CCCCNC(=O)N1CCN(c2ccnc3cc(Cl)ccc23)CC1	1.3%
COc1cccnc1N1CCN(C(=O)c2ccc(Cl)cc2)CC1	-19.6%
CCCC(=O)N1CCN(c2ccnc3cc(Cl)ccc23)CC1	-28.2%
